# In all, about 290,000 compounds went through this assay and about 3,100 (1.1%) were called active. The entries come from a sample that favours actives as a whole. A number with no mark means an inactive call. No stated cut-off is given here; in the data, active means inhibition above about 16% (passing the limit was not always enough); inactive means the rest.
# Target: Neuropeptides B/W receptor type 1 (Homo sapiens) (UniProt P48145)
# Experiment: blockers of human neuropeptide B/W receptor 1 – cell-based, fluorescence, single concentration, primary screen (AID 1861);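 further: cells stimulated with the agonist NPW; 0% = agonist with vehicle and 100% = vehicle without agonist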
# Details: GPR7-expressing cells, fluorescence antagonist assay; at 4.4 µM; stronger effect = higher value
# Neuropeptides B/W receptor type 1 (Homo sapiens), sequence (P48145 whole entry, looked up): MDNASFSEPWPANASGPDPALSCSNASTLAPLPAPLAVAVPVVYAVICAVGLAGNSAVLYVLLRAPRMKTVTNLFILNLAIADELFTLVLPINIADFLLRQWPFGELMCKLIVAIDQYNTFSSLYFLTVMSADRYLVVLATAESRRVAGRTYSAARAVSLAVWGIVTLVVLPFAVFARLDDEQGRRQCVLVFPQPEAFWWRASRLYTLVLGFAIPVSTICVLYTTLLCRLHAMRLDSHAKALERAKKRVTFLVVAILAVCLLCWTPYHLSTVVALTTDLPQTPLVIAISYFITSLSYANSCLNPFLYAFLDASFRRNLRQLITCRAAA
row,Structure (SMILES),inhibition
1,CCCCCCN=C(CC)c1c(O)n(CCCC)c(=O)[nH]c1=O,-13.1%
2,Cc1c(Oc2cc(NN3CCCCC3)c([N+](=O)[O-])cc2[N+](=O)[O-])cccc1[N+](=O)[O-],-6.67%
3,CCN1CCN(Cc2cc(OC)c3c(c2)OCO3)CC1,-5.46%
4,CSc1ccc(C(=O)C2CCCN(Cc3ccn[nH]3)C2)cc1 (stereo not given),5.68%
5,COc1cc2nc(N3CCN(C(=O)[C@@H]4CCCO4)CC3)nc(N)c2cc1OC,-11.2%
6,COc1ccc(Br)cc1CNCCc1cccc(Cl)c1,35.6% (active)
7,COC(=O)N(c1ccc(OC)cc1)P1(=S)OCCC(C)O1 (stereo not given),-1.86%
8,COc1ccc(CNCCc2ccc3c(c2)OCO3)c(OC)c1OC,18.9%
9,CCOC(=O)C1(CCc2ccccc2)CCN(Cc2ccco2)CC1,-1.12%
10,COc1ccc(CNCCc2c[nH]c3ccccc23)cc1OC,3.96%
11,CCOc1ccc(-c2cc(C)[n+](CCN(CC)CC)c(-c3ccc(OCC)cc3)c2)cc1,24.6% (active)
12,Cc1ccnc(-n2c(C)cc(/C=C3\C(=O)NC(=S)N(C)C3=O)c2C)c1,-2.63%
13,CN1CCC(OC(=O)c2cccc(F)c2)CC1,1.33%
14,CCC(C)n1c(O)c(/C=N/Nc2nc3c(c(=O)n(C)c(=O)n3C)n2C)c(=O)[nH]c1=S (stereo not given),-8.09%
15,CCOC(=O)C1(Cc2ccc(Cl)cc2)CCN(C(C)CCn2cccn2)CC1 (stereo not given),37.6% (active)

# From PubChem BioAssay AID1861 (The Scripps Research Institute Molecular Screening Center, 2009)
